# Laboratory results reported in the supplement of paper PMC6992640.
# ± gives the standard deviation of the averaged measurements.
# What was measured:
# Experiment in all cases: cell viability (% of vehicle); higher = less cytotoxic
# Settings in all cases: 10 µM; 72 h
# HCI01 = system: HCI01 (cells of a triple-negative basal-like breast cancer xenograft)
# HCI03 = system: HCI03 (cells of an ER-positive luminal breast cancer xenograft)
# HCI09 = system: HCI09 (cells of a triple-negative luminal androgen receptor type breast cancer xenograft)
# HCI11 = system: HCI11 (cells of an ER-positive luminal breast cancer xenograft)
# HCI13 = system: HCI13 (cells of an ER-positive luminal breast cancer xenograft)
# HCI16 = system: HCI16 (cells of a triple-negative basal-like breast cancer xenograft)
# UCD52 = system: UCD52 (cells of a triple-negative basal-like breast cancer xenograft)
# WHIM2 = system: WHIM2 (cells of a triple-negative basal-like breast cancer xenograft)
# WHIM30 = system: WHIM30 (cells of a triple-negative basal-like breast cancer xenograft)
# 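Note: PDX cells carrying CMV promoter-driven luciferase, viability read as total photon flux per second by IVIS imaging following D-luciferin, vehicle control 0.1% DMSO.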
Compound,cell viability (HCI01),cell viability (HCI03),cell viability (HCI09),cell viability (HCI11),cell viability (HCI13),cell viability (HCI16),cell viability (UCD52),cell viability (WHIM2),cell viability (WHIM30)
CCCCCN(C)CCC(O)(P(=O)([O-])O)P(=O)(O)O.O.[Na+] [Ibandronate sodium],113 ± 30,93.2,107 ± 19,101,126 ± 20,138,115 ± 5.5,130 ± 14,128 ± 22
COCCCOc1cc(CC(CC(N)C(O)CC(C(=O)NCC(C)(C)C(N)=O)C(C)C)C(C)C)ccc1OC.COCCCOc1cc(CC(CC(N)C(O)CC(C(=O)NCC(C)(C)C(N)=O)C(C)C)C(C)C)ccc1OC.O=C(O)C=CC(=O)O (centres undefined) [Aliskiren Hemifumarate],117 ± 11,157,107 ± 8.5,97.2,107 ± 2.1,148,108 ± 13,123 ± 14,140 ± 14
CN1CCC(=C2c3ccccc3CC(=O)c3sccc32)CC1.O=C(O)C=CC(=O)O [Ketotifen Fumarate],120 ± 23,125,135 ± 31,102,135 ± 13,173,95.4 ± 4.4,84.4 ± 3.9,154 ± 5.5
C[N+]1(C)CCC(OC(=O)C(O)(c2ccccc2)C2CCCC2)C1.[Br-] (centres undefined) [Glycopyrrolate],110 ± 5.3,152,123 ± 51,99.3,117 ± 12,94.8,95.6 ± 5.1,100 ± 5.2,83.6 ± 6.5
COc1c(C)c2c(c(O)c1CC=C(C)CCC(=O)O)C(=O)OC2 [Mycophenolic acid],99.5 ± 27,93.3,77.8 ± 17,75.1,102 ± 9.5,104,94 ± 6.1,65.8 ± 7.6,151 ± 1.2
CNCC(O)c1ccc(O)c(O)c1 [L-Adrenaline],131 ± 58,137,142 ± 37,110,121 ± 32,138,112 ± 15,102 ± 7.6,162 ± 8.5
CC12CC3CC(C)(C1)CC(N)(C3)C2.Cl [Memantine hydrochloride],88.8 ± 14,146,104 ± 13,99.3,116 ± 3.6,98.2,92.37 ± 0.13,88.1 ± 15,156 ± 21
COC(=O)N(C)c1c(N)nc(-c2nn(Cc3ccccc3F)c3ncccc23)nc1N [Riociguat],122 ± 4.3,106,104 ± 5.6,114,94.87 ± 0.45,91.6,104 ± 2.9,97.2 ± 1.1,124 ± 14
NCCCC(O)(P(=O)([O-])O)P(=O)(O)O.O.O.O.[Na+] [Alendronate],89.6 ± 12,123,85.1 ± 12,69.5,106 ± 5.1,109,94.7 ± 19,104 ± 5.2,97.5 ± 11
CC1C=CC=CC=CC=CC=CC=CC=CC(OC2OC(C)C(O)C(N)C2O)CC2OC(O)(CC(O)CC(O)C(O)CCC(O)CC(O)CC(=O)OC(C)C(C)C1O)CC(O)C2C(=O)O (centres undefined) [Amphotericin B],108 ± 19,116,105 ± 2.6,109,107 ± 18,107,82.2 ± 5.4,95.2 ± 23,127 ± 1.4
CCN1CCCC1CNC(=O)c1cc(S(N)(=O)=O)ccc1OC (centres undefined) [Levosulpiride],127 ± 9.1,126,99.33 ± 0.17,98.2,77.9 ± 5.7,134,93.9 ± 1.6,109 ± 7.3,100 ± 7.4
COC(=O)C1=C(C)NC(C)=C(C(=O)OC(C)C)C1c1cccc2nonc12 (centres undefined) [Isradipine (Dynacirc)],111 ± 18,118,48.7 ± 41,91.9,109 ± 6.2,117,76.2 ± 9.4,92.5 ± 11,88.7 ± 3.6
CC1(C)CCC(C)(C)c2cc(NC(=O)c3ccc(C(=O)O)cc3)ccc21 [Tamibarotene],108 ± 22,63.1,65.6 ± 45,95.9,73.8 ± 30,77.1,124 ± 10,98.1 ± 28,121 ± 9.1
CCOc1ccc2ccccc2c1C(=O)NC1C(=O)N2C1SC(C)(C)C2C(=O)[O-].O.[Na+] (centres undefined) [Nafcillin Sodium],107 ± 8.4,139,109 ± 6,110,117 ± 9.9,105,96.1 ± 8.5,101 ± 3.8,140 ± 11
CN1CCCC1c1cccnc1.O=C(O)C(O)C(O)C(=O)O.O=C(O)C(O)C(O)C(=O)O (centres undefined) [Nicotine Difartrate],115 ± 7.3,107,126 ± 40,114,99.2 ± 3.9,98.7,100 ± 12,99.6 ± 9.8,121 ± 2.7
O=C(O)[C@H](O)[C@@H](O)C(=O)O.c1cnc2cc3c(cc2n1)C1CNC[C@@H]3C1 [Varenicline Tartrate],169.5 ± 0.68,128,131 ± 5.6,138,128.8 ± 0.16,153,99.9 ± 8.8,106 ± 5.1,158 ± 25
COc1ccc2cc([C@H](C)C(=O)[O-])ccc2c1.[Na+] [Naproxen Sodium],83.6 ± 6.4,111,85.8 ± 14,106,124 ± 29,100,99.9 ± 3.1,102 ± 12,121 ± 22
O=C(NC(CO)C(O)c1ccc([N+](=O)[O-])cc1)C(Cl)Cl (centres undefined) [Chloramphenicol],109 ± 15,128,102 ± 12,86.1,81.3 ± 6.8,90.9,92.9 ± 3.5,106 ± 27,100 ± 18
COc1cc(C=CC(=O)N2CCN(CC(=O)N3CCCC3)CC2)cc(OC)c1OC.O=C(O)C=CC(=O)O [Cinepazide maleate],90.6 ± 5.7,130,94.4 ± 8.9,94.4,81.9 ± 12,106,121 ± 8.9,111 ± 17,102 ± 8.3
COC1C(O)CC(=O)OC(C)CC=CC=CC(OC2CCC(N(C)C)C(C)O2)C(C)CC(CC=O)C1OC1OC(C)C(OC2CC(C)(O)C(O)C(C)O2)C(N(C)C)C1O (centres undefined) [Spiramycin],133 ± 7.7,125,110 ± 12,116,78.9 ± 20,138,94.4 ± 1.5,149 ± 30,123 ± 5.8
CC(CCC(=O)O)C1CCC2C3C(O)CC4CC(O)CCC4(C)C3CCC12C (centres undefined) [Chenodeoxycholic Acid],114 ± 38,104,66 ± 10,103,41.5 ± 4.3,102,97.13 ± 0.54,115 ± 23,146 ± 3.2
